Whole data set: some 140,000 sequences, median “enrichment ratio after two sorts for PhoP signalling” near 0, cut for the highest 2% near 11. The sample holds the highest values, similar sequences and a random draw of the others, so the mix is not that of the screen.
B1: PhoQ; a variant is named by its letters at X, in order, P23837 (parent)
chain: MKKLLRLFFPLSLRVRFLLATAAVVLVLSLAYGMVALIGYSVSFDKTTFRLLRGESNLFYTLAKWENNKLHVELPENIDKQSPTMTLIYDENGQLLWAQRDVPWLMKMIQPDWLKSNGFHEIEADVNDTSLLLSGDHSIQQQLQEVREDDDDAEMTHSVAVNVYPATSRMPKLTIVVVDTIPVELKSSYMVWSWFIYVLSANLLLVIPLLWVAAWWSLRPIEALAKEVRELEEHNRELLNPATTRELTSLVRNLNRLLKSERERYDKYRTTLTDLTHSLKTPLXXLQXXLRSLRSEKMSVSDAEPVMLEQISRISQQIGYYLHRASMRGGTLLSRELHPVAPLLDNLTSALNKVYQRKGVNISLDISPEISFVGEQNDFVEVMGNVLDNACKYCLEFVEISARQTDEHLYIVVEDDGPGIPLSKREVIFDRGQRVDTLRPGQGVGLAVAREITEQYEGKIVAGESMLGGARMEVIFGRQHSAPKDE

Variants of: B1
Experiment: enrichment ratio after two sorts for PhoP signalling (ratio (wild type AVST 3.29)); higher = more functional
Conditions: with PhoP (E. coli)

Variant	enrichment ratio
ATSH	10.6
RYPH	≤ 0.25
VVLY	≤ 0.25
VSDV	≤ 0.25
FWLQ	≤ 0.25
ISFK	≤ 0.25
HFQN	≤ 0.25
SRTQ	≤ 0.25
VHLM	≤ 0.25
APLM	≤ 0.25
AQLM	19.4
KKLM	≤ 0.25
ADLM	12.7
FDLM	≤ 0.25
TKLM	21.3
HKLM	≤ 0.25
THLM	12.3
NHLM	≤ 0.25
IQLM	3.4
FHFT	≤ 0.25
HCCR	≤ 0.25
PGAV	≤ 0.25
DVEF	≤ 0.25
FMQW	≤ 0.25
QFLI	≤ 0.25

Variant	enrichment ratio
NSRM	≤ 0.25
RLVV	≤ 0.25
ITNN	≤ 0.25
TTNN	17.8
TNNN	14.7
KCNN	≤ 0.25
TWNN	0.76
YTNN	≤ 0.25
TNEN	≤ 0.25
SPNN	≤ 0.25
PVNN	≤ 0.25
TNMN	≤ 0.25
TNQN	16.8
TVNN	12.7
MDAD	≤ 0.25
QRKY	≤ 0.25
NDMN	≤ 0.25
EKIL	≤ 0.25
PHCG	≤ 0.25
SNES	≤ 0.25
IPVP	≤ 0.25
TNKH	≤ 0.25
FDNN	≤ 0.25
MNQH	≤ 0.25
LTNN	≤ 0.25

Variant	enrichment ratio
TNQH	15
TDNN	33.6
ISMG	1.17
WDMF	≤ 0.25
KSIQ	≤ 0.25
WNCS	≤ 0.25
TCTS	17.5
TCTK	5.27
TCNK	≤ 0.25
TCTI	17.1
KCTI	≤ 0.25
TCTC	11.4
TCIC	≤ 0.25
KCTA	≤ 0.25
TCTA	11.4
TCTE	≤ 0.25
TCDW	≤ 0.25
TCTH	3.96
WMFM	≤ 0.25
HQPT	≤ 0.25
PYKQ	≤ 0.25
WRPH	≤ 0.25
LLYS	≤ 0.25
VMRN	≤ 0.25
AANR	≤ 0.25

Variant	enrichment ratio
IGAM	≤ 0.25
SVEG	≤ 0.25
NHNM	≤ 0.25
VWYA	≤ 0.25
SFCD	≤ 0.25
FSCQ	7.11
SSCQ	13.4
KSCG	1.82
SPCV	≤ 0.25
SSCE	3.26
SSCV	18.4
SSQP	≤ 0.25
SLCV	7.13
SSCG	12.6
SSCI	24.5
SSCS	9.51
TSCG	7.32
AHKE	≤ 0.25
PMIW	≤ 0.25
RAKS	≤ 0.25
VANQ	≤ 0.25
IINC	≤ 0.25
VHNE	≤ 0.25
SDFS	≤ 0.25
PMPC	≤ 0.25

Variant	enrichment ratio
KFDS	≤ 0.25
YAQF	≤ 0.25
EIRD	≤ 0.25
SSNL	3.91
SSCL	18.7
SSWL	10.6
WSRR	≤ 0.25
ELIY	≤ 0.25
KGHE	≤ 0.25
VIMF	≤ 0.25
CTTS	16.8
LTTS	≤ 0.25
TTHH	11.8
YTTS	≤ 0.25
FCHH	≤ 0.25
KCHH	≤ 0.25
TCHH	26.2
YTHH	≤ 0.25
KSHH	≤ 0.25
TTTS	14.1
CSTS	≤ 0.25
TTTC	5.52
SRLA	≤ 0.25
NNFT	≤ 0.25
PAYF	≤ 0.25

Variant	enrichment ratio
PHQG	≤ 0.25
LARQ	≤ 0.25
VYWL	≤ 0.25
HTSP	≤ 0.25
QDNG	≤ 0.25
PCTP	≤ 0.25
KNRD	≤ 0.25
PYIP	≤ 0.25
SDAL	≤ 0.25
TCES	≤ 0.25
VDIK	≤ 0.25
KVYK	≤ 0.25
HCSM	≤ 0.25
CLFG	≤ 0.25
NIPT	≤ 0.25
TTNH	12.2
TTTH	20.3
TTKH	≤ 0.25
YTTH	≤ 0.25
TTTK	16.7
YTTK	≤ 0.25
LTNH	≤ 0.25
KSTK	≤ 0.25
YTNH	≤ 0.25
ENFF	≤ 0.25

Variant	enrichment ratio
VSFD	0.544
LAEF	≤ 0.25
YEFI	≤ 0.25
TRCW	≤ 0.25
YFRG	≤ 0.25
GFVM	≤ 0.25
RLME	≤ 0.25
QHMY	≤ 0.25
LECK	1.26
DMCM	≤ 0.25
LECM	17.2
FNCM	5.18
MACM	≤ 0.25
LNCM	≤ 0.25
TECK	4.11
FECM	5
MECM	36.6
NECM	28.2
YWCM	≤ 0.25
TECM	31.3
QCSI	≤ 0.25
QACK	≤ 0.25
GTRW	≤ 0.25
TLVA	≤ 0.25
TYNL	3.68

Variant	enrichment ratio
RPMT	≤ 0.25
HVPY	≤ 0.25
WMTR	≤ 0.25
WIHI	≤ 0.25
WFNQ	≤ 0.25
HCCF	≤ 0.25
WQVC	≤ 0.25
TGWG	5.4
TQMD	63
TQED	≤ 0.25
NQVC	≤ 0.25
KSWG	≤ 0.25
TQWG	18.3
TQEG	≤ 0.25
TQVG	12.2
TQVC	14.3
TQVA	3.07
TQGD	2.92
IQCQ	≤ 0.25
ACAH	4.6

— a collection of fitness landscapes (doi:10.1126/science.1257360)
